Data: paper PMC5540273 (PLoS ONE, 2017)

system: T1, NDR1; settings: concentration: 1 μM, replicates: in singlicate; n = 1
T1 construct: gene STK38
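Note: KINOMEscan kinase panel screen.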

Row | Compound | %Inh [%]
1 | Cn1ccc2ncnc(Oc3ccc(NC(=O)Nc4ccccc4)cc3)c21 | 9
2 | COc1cccc(NC(=O)NC2CCN(c3ccnc(Nc4ccc(F)cc4)n3)C2)c1 (centres unmarked) [GSK1379721] | 9
3 | Cc1ccccc1-n1cnc2c(N)ncnc21 [SKF-97510] | 0
4 | COc1ccccc1CNC(=O)c1cc(C(=O)c2ccccc2C)c[nH]1 [GSK364507] | 0
5 | Cn1cncc1-c1ccc2ncnc(Nc3ccc(OCc4ccccc4)cc3)c2c1 [GW320571] | 0
6 | O=C1NC(=O)C(N2CCc3ccccc32)=C1c1ccccc1Cl [SB-373598] | 12
7 | COc1ccc(Nc2nccc(-c3cccc(NC(=O)c4cc5cc(F)ccc5[nH]4)c3)n2)cc1 [GSK1229782] | 0
8 | Cc1c(O)cccc1Nc1ccnc2ccc(C(F)(F)F)cc12.Cl [GW466413] | 0
9 | CC1=C(C(=O)Nc2cc3cn[nH]c3cc2F)C(c2ccc(C(F)(F)F)cc2)CC(=O)N1 (centres unmarked) [GSK429286] | 23
10 | COC(=O)c1c(-c2ccccc2)c2cc(C(=O)O)ccc2c(=O)n1Cc1ccccc1 | 2
11 | COc1ccc2nc(-c3cccc(C)n3)nc(Nc3ccncc3)c2c1 [GSK204919] | 0
12 | Cc1cc(-c2ccc3c(c2)CC[C@@H](N[C@@H](C)c2ccccc2)C3)cnc1N.Cl [GW412617] | 0
13 | O=C(Nc1ccccc1)Nc1cccc(Oc2ccc3nccn3n2)c1 | 4
14 | Cc1nnc(-c2ccc3occ(-c4ccc(S(C)=O)cc4)c3c2)[nH]1 (centres unmarked) | 1
15 | Fc1cc(Cl)ccc1Nc1ccnc2cc(-c3ccc(CN4CCCCC4)o3)ccc12 [GW560116] | 9
16 | O=C(Nc1n[nH]c2nc(-c3nccs3)c(Br)cc12)C1CC1 [SB-742251] | 0
17 | Cc1cccc(-c2nc(Nc3ccc4[nH]ncc4c3)c3ccccc3n2)n1 [GW857175] | 26
18 | O=C(Nc1n[nH]c2nc(-c3nccs3)c(Br)cc12)C1CCCC1 [SB-742609] | 0

Row | Compound | %Inh [%]
19 | CS(=O)(=O)c1ccc(-c2c(-c3ncn[nH]3)sc(N3CCOCC3)c2C#N)cc1 | 18
20 | Cc1cccc(-c2nc(Nc3ccncc3)c3ccccc3n2)n1 [GW855857] | 8
21 | CC(=O)Nc1nc2cnc(Nc3cc(NC(=O)c4cccc(CCC#N)c4)ccc3C)nc2s1 | 0
22 | COc1cc2nccc(Nc3ccc(NC(=O)c4ccc(C)cc4)c(O)c3)c2cc1OC.Cl [GW440132] | 0
23 | Cc1ccc(NC(=O)Nc2cc(C(C)(C)C)nn2-c2ccccc2)cc1 [GSK1014915] | 0
24 | COC(=O)c1c(-c2ccccc2)c2cc(OC)ccc2c(=O)n1Cc1ccccc1 | 0
25 | CCCc1ccc(S(=O)(=O)NC2CCN(c3ccnc(Nc4ccc(F)cc4)n3)C2)cc1 (centres unmarked) [GSK1379715] | 0
26 | Cn1ccc2ncnc(Oc3ccc(Nc4nc5ccccc5[nH]4)cc3)c21 | 0
27 | O=S(=O)(c1ccc(-c2ccnc3[nH]ccc23)cc1)N1CCCC1 [GSK846226] | 33
28 | O=C(O)COc1ncnc2cc(-c3ccc4[nH]ncc4c3)sc12 | 24
29 | Cc1cccc(-c2nc(Nc3cccc(C(N)=O)c3)c3ccccc3n2)n1 [GW876019] | 9
30 | O=c1cc(N2CCOCC2)nc2n(Cc3cccc(Cl)c3Cl)ccn12 [GSK2286295] | 12
31 | COc1cccc(-c2cc(-c3c[nH]nc3-c3ccccn3)ccn2)c1 [GW680338] | 16
32 | COc1ccc(CNC(=O)NC2CCN(c3ccnc(Nc4cc(OC)c(OC)c(OC)c4)n3)C2)cc1 (centres unmarked) [GSK1379748] | 21
33 | Cc1ccc(-c2cc(-c3c[nH]nc3-c3ccccn3)ccn2)cc1 [GW684088] | 20
34 | Cl.O=C(Nc1cccc(-c2nn3ncccc3c2-c2ccnc(Nc3cccnc3)n2)c1)c1c(F)cccc1F [GSK312879] | 0
35 | Nc1nc(-c2nccs2)c(-c2ccnc3ccccc23)s1 [GW693542] | 17
